Experimental data from PubChem BioAssay (NCI).
Where “and” joins values, the source holds several entries; their conditions need not be identical. Equal values may be shown once. The panel holds about 79,000 compounds, 15% with a hit somewhere; the sample as a whole holds those more often. Calls of active or inactive are those of the source. No stated cut-off is given here; in the data, active means growth inhibition above about 70%; inactive means the rest.

assay: NCI Yeast Anticancer Drug Screen. Data for the rad50 strain (AID 155);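 further: 0% = growth of vehicle-only cultures of the same strain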; conditions: S. cerevisiae rad50 strain growth inhibition; at 50.0 µM; stronger effect = higher value
Method in brief: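 Yeast carrying a defined DNA repair defect were exposed to test compounds, and growth was compared with vehicle-treated controls to give percent inhibition.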

SMILES | growth inhibition
NC(=O)/C=C/C(=O)O | 19% (inactive)
O=C(O)c1cc(I)cc(I)c1I | -5.55% (inactive)
CC(C)(C)NC(=O)C(Cl)Cl | -0.65% (inactive)
O.O.O=Cc1ccccc1O.O=Cc1ccccc1O.[Co] | 98.2% (active)
CC(Cc1ccc(O)cc1)NCC(O)c1ccc(O)c(O)c1 (stereo not given) | 10.6% (inactive)
CC1([N+](=O)[O-])COP(=O)(NCC2CCCO2)OC1 (stereo not given) | 4.8% (inactive)
O=[As](O)(O)c1cc(F)ccc1F | -5.75% (inactive)
O=C(O)COc1ccc(Cl)cc1Cl (tested in a mixture with another compound) | -0.5% (inactive)
NC(CSC(c1ccccc1)c1ccccc1)C(=O)O (stereo not given) | 6.3% (inactive)
Cc1cccc(C)c1[S][Pb][S]c1c(C)cccc1C | -0.6% (inactive)
O=C(CF)NCCCl | -3.45% (inactive)
O=C(Nc1ccc(Cl)cc1C(=O)c1ccccc1)c1ccc(Cl)cc1 | -5.95% (inactive)
CN1CN(c2ccccc2)C2(CCN(CC(C)(c3ccc(F)cc3)C3OCCCO3)CC2)C1=O (stereo not given) | -22.9% (inactive)
CCOC(CNC(=O)c1ccc(S(=O)(=O)F)cc1)OCC | -4.4% (inactive)
CCN(CC)CC(=O)c1ccccc1 | -24.1% (inactive)
CCC[CH2][Sn]([CH2]CCC)([CH2]CCC)[CH2]CC(=O)OC | 99.5% (active)
CCC(=O)C1(c2ccccc2)CCN(C)CC1 | -20.7% (inactive)
Cc1nnnn1C | -13.2% (inactive)
O=[As](O)(O)c1cc(N=Nc2ccc(-c3ccc(N=Nc4cc([As](=O)(O)O)c(O)cc4O)cc3)cc2)c(O)cc1O | 0.1% (inactive)
N#C[C@H](OC1OC(COC2OC(CO)C(O)C(O)C2O)C(O)C(O)C1O)c1ccccc1 (stereo not given in full) | -34.5% (inactive)

SMILES | growth inhibition
CCCCCCN1C(C)C1C(C)C (stereo not given) | 5.7% (inactive)
CCCCCOP(=O)(OCCCCC)C(=O)Nc1ccc([N+](=O)[O-])cc1 | -12.9% (inactive)
Cc1nnc2cc3ccccc3cn12 | 21% (inactive)
C[N+](C)(C)CC1CCC(C[N+](C)(C)C)C1=NO (stereo not given) | -16.3% (inactive)
C[C@H]1CC(=O)C[C@@H]2CC[C@@H]3[C@H](CC[C@]4(C)C(OC(=O)c5cccc6c(=O)c7ccccc7[nH]c56)CC[C@@H]34)[C@]21C (stereo not given in full) | 42.4% (inactive)
C=C(C)C1(CC)C(=O)NC(=O)N(C)C1=O (stereo not given) | 11.8% (inactive) and -4.5% (inactive)
O=c1oc2ccccc2c(O)c1C(c1cnc2ccccc2c1)c1c(O)c2ccccc2oc1=O | 33.4% (inactive)
CNC(C)(C)Cc1ccc(Cl)cc1 | 33.5% (inactive)
O=P(OCCCCl)(OCCCCl)C(Cl)(Cl)Cl | -0.45% (inactive)
OC1(CN2CCCCC2)N=C(c2ccccc2)c2ccsc2-n2cccc21 (stereo not given) | -19.6% (inactive)
O=c1[nH]c2ccccc2c(=O)n1-c1ccccc1 | -8.1% (inactive)
CCCCCCCCCCCOP(=O)(OCC)OCC | 99.5% (active)
Cc1ccc(NC(=O)C(Cl)(Cl)Cl)cc1Cl | 1.8% (inactive)
NC(Cc1ccc(Cl)cc1)P(=O)(O)O (stereo not given) | 7.7% (inactive)
c1ccc(-c2sc3cccc[n+]3c2-c2ccccc2)cc1 | -5.3% (inactive)
CC(=O)Oc1ccc([As](=O)(O)O)cc1 | 5.55% (inactive)
CO[C](=[W])c1ccccc1.[C-]#[O+].[C-]#[O+].[C-]#[O+].[C-]#[O+].[C-]#[O+] | 12.2% (inactive)
CC(C)c1cccc(OC(=O)N(C)C=O)c1 | -8.1% (inactive)
Cc1cnc2ncn(Cc3c[nH]c(=O)[nH]c3=O)c(=O)c2c1 | -0.45% (inactive)
CCCCC(Br)C(=O)OCC (stereo not given) | 26.1% (inactive)
